Rows were chosen to be rich in hits. Some 7.9% of all compounds tested hit in one or more screens of this group.
MCF10A rerep: A quantitative high throughput screen for small molecules that induce DNA re-replication in MCF 10a normal breast cells | MCF 10A DNA re-replication, Hoechst nuclear intensity, 48 h | 350,000 compounds, 2.9% hits | Potency, µM (top dose mostly 46.1 µM), usual class: activators; further: nearly all actives have a fitted effect of over 50% in size
KB-3-1 cytotox: qHTS assay for MDR1-selective chemotherapeutics: Primary screen using the parental adenocarcinoma cell KB-3-1 | 400,000 compounds, 1.4% hits | KB-3-1 viability, CellTiter-Glo ATP luminescence, 72 h | Potency, µM (doses to about 46.1 µM), actives largely listed as cytotoxic | AID 1347075, 2019; further: nearly all actives have a fitted effect of over 60% in size
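Cells are dispensed, compounds pinned in, plates held at 37 °C for 72 h, then CellTiter-Glo is added and luminescence read after 10 minutes. Cell line: parental KB-3-1 in phenol-red-free DMEM, 10% FBS.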
HT1080 IDH1KD tx: qHTS for induction of synthetic lethality in tumor cells producing 2HG: qHTS for the HT-1080-IDH1KD cell line. HT-1080 IDH1 knockdown viability, ATP luminescence, 48 h. Potency, µM (titrated, usually from 46.1 µM), most hits filed as cytotoxic. 360,000 compounds, 2% hits. AID 686971, 2013
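In this qHTS, HT-1080 cells depleted of IDH1 are exposed for 48 h at 37 °C to compound titrations. Toxicity is scored from CellTiter-Glo luminescence, with DMSO as full viability and medium alone as none.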
SW480 rereplic: A quantitative high throughput screen for small molecules that induce DNA re-replication in SW480 colon adenocarcinoma cells; SW480 DNA re-replication, Hoechst DNA content imaging, 48 h; Potency, µM (top dose mostly 46.1 µM), usual class: activators; 340,000 compounds, 1.8% hits; further: nearly all actives have a fitted effect of over 55% in size
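Image-based read-out: total Hoechst fluorescence of nuclei (405 nm excitation, 500-530 nm emission), with hits raising the fraction of high-intensity nuclei. SW480 colon cells incubated 48 hr with compounds at 37 C.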
KB-V1 MDR tox: qHTS assay for MDR1-selective chemotherapeutics: Primary screen using the drug-selected MDR subline cells KB-V1 | KB-V1 MDR cells viability, CellTiter-Glo, 72 h | Potency, µM (top dose mostly 46.1 µM), most hits filed as cytotoxic | 400,000 compounds, 3.4% hits; further: nearly all actives have a fitted effect of over 60% in size
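Cytotoxicity via CellTiter-Glo luminescence after 72 h compound exposure at 37 degrees C. Cells: drug-selected KB-V1 line, DMEM phenol-red free plus 10% FBS. Compounds tested at multiple concentrations; normalized data fitted to concentration-effect curves.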
HT1080NT lethal: qHTS for induction of synthetic lethality in tumor cells producing 2HG: qHTS for the HT-1080-NT fibrosarcoma cell line; 360,000 compounds, 1.6% hits; HT-1080-NT fibrosarcoma viability, CellTiter-Glo ATP luminescence, 48 h; Potency, µM (series often up to 46.1 µM), most hits filed as cytotoxic;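 further: NT is the 2HG producing partner of a matched IDH1 knockdown line; nearly all actives have a fitted effect of over 55% in size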
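Read-out is CellTiter-Glo luminescence after 10 minutes at room temperature, following 48 hours' compound treatment of HT-1080-NT cells (750 cells/well, RPMI, 5% FBS, 37 degrees C).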
Of the large screens only hits and unclear results are named; the others gave an inactive call; ! = a repeat was not active. The call rests on the fitted dose curve; in most records, active means well fitted curve in the direction sought with a large enough effect; inconclusive means small, poorly fitted or top-dose-only effect, or another doubt; inactive means no such curve, though single readings can be large; an effect the other way counts as inactive or inconclusive.

CCC1(C)CC(C#N)(C#N)C(=O)NC1=O (configuration not stated)	none (no result: MCF10A rerep, SW480 rereplic)
CCCCC(=O)Nc1ccc(Br)cc1C(=O)O	KB-V1 MDR tox inconclusive
Cc1cc(C)nc(-n2nc(C)cc2NC(=O)CN2CCCC(C)C2)n1 (configuration not stated)	MCF10A rerep inconclusive, HT1080 IDH1KD tx 2µM, HT1080NT lethal 1.3µM
CCN(Cc1ccccc1)C(=O)C1CCN(c2ncnc3c2nc2n3CCCCC2)CC1	none
COc1ccccc1NS(=O)(=O)c1cccc(NC(=O)c2[nH]c(C)c(C(C)=O)c2C)c1	MCF10A rerep inconclusive, KB-3-1 cytotox inconclusive, KB-V1 MDR tox inconclusive
COc1ccc2c(COC(=O)c3ccc(C)c(S(=O)(=O)N4CCOCC4)c3)cc(=O)oc2c1	none
CCOC(=O)c1cccc(NC(=O)c2c(NCc3ccccc3)[nH]c(=O)[nH]c2=O)c1	MCF10A rerep 5.8µM, KB-3-1 cytotox inconclusive, HT1080 IDH1KD tx inconclusive, SW480 rereplic inconclusive, KB-V1 MDR tox inconclusive, HT1080NT lethal inconclusive
Cc1ccc(-c2nc3ccccc3[nH]2)cc1NC(=O)COc1cccc(C)c1C	KB-3-1 cytotox inconclusive (no result: MCF10A rerep, HT1080 IDH1KD tx, SW480 rereplic, HT1080NT lethal)
O=C(CSc1n[nH]c(-c2ccncc2)n1)Nc1ccccc1Cl	none
COc1ccc2nc(NC(=O)CN3CCN(C)CC3)sc2c1	none
Cc1ccc2cc3c(NC(=O)c4ccco4)nn(CC(C)C)c3nc2c1	MCF10A rerep inconclusive, SW480 rereplic 9.2µM, KB-V1 MDR tox inconclusive
COc1cc(S(=O)(=O)N2CCCCC2)ccc1NC(=O)Cc1ccccc1	KB-V1 MDR tox inconclusive
COc1ccc(-c2nn(-c3ccccc3)cc2C=O)cc1[N+](=O)[O-]	SW480 rereplic inconclusive
COc1ccccc1C#Cc1ccc2c(=O)c3ccccc3n(C)c2c1	MCF10A rerep 20.6µM
COC(=O)c1c(-c2ccc3ccccc3c2)csc1NC(=O)Cc1ccc(OC)c(OC)c1	MCF10A rerep inconclusive, KB-3-1 cytotox inconclusive, SW480 rereplic inconclusive, KB-V1 MDR tox 15µM
CN(Cc1c(C(=O)N/N=C/c2ccccc2O)nnn1-c1nonc1N)C1CCCCC1	KB-3-1 cytotox 18.4µM, HT1080 IDH1KD tx inconclusive, KB-V1 MDR tox inconclusive, HT1080NT lethal 11.6µM (no result: MCF10A rerep, SW480 rereplic)
CCc1ccc(/C=N/NC(=O)c2cc(C3CC3)nc3ccc(Br)cc23)s1	MCF10A rerep 1.6µM, KB-3-1 cytotox 4.6µM, HT1080 IDH1KD tx 5.8µM, SW480 rereplic 18µM, KB-V1 MDR tox 4.1µM, HT1080NT lethal 6.5µM
CCNC(=S)N(Cc1cccs1)Cc1cc2cc(OCC)ccc2[nH]c1=O	KB-V1 MDR tox 12µM
COc1ccc(C(=O)c2cc([N+](=O)[O-])ccc2N2CCCC2)cc1	MCF10A rerep 1.5µM, KB-3-1 cytotox inconclusive, HT1080 IDH1KD tx 3.3µM, SW480 rereplic 18µM, KB-V1 MDR tox inconclusive, HT1080NT lethal 3.3µM
CCCCNc1c(-c2ccc(-c3ccc(OC)cc3)c(OC)c2)nc2ccccn12	MCF10A rerep 21µM, KB-3-1 cytotox inconclusive, SW480 rereplic inconclusive, KB-V1 MDR tox inconclusive
CCOC(=O)c1c(-c2ccccc2)csc1NC(=O)CSc1nnnn1C	MCF10A rerep inconclusive, HT1080 IDH1KD tx 11µM, HT1080NT lethal inconclusive

Bioassay records: PubChem, National Center for Advancing Translational Sciences (NCATS)
